MITF inh – human MITF inhibition, primary screen; 650,000 compounds, 0.91% hits; AlphaScreen MITF homodimerization, bead proximity signal; O75030; inhibition, % at 2.6 µM; in the data active means inhibition above about 50%;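 further: 0% = vehicle wells with protein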
TEAD-YAP inh – TEAD-YAP interaction inhibition; HEK-TIYL cells, TEAD-Gal4/YAP UAS-luciferase luminescence; inhibition, % at 9.12 µM; 640,000 compounds, 1.4% hits; in the data active means inhibition above about 32%;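 further: 0% = median of test compound wells and 100% = reference inhibitor wells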
FBW7 activator – activators of human E3 ligase FBW7; Q969H0; AlphaScreen FBW7–phospho-cyclin E peptide binding, activator screen; normalized activity (activation), % at 26.1 µM; 650,000 compounds, 0.13% hits; AID 1259310; in the data active means normalized activity above about 1.9%;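 further: purified mutant Fbw7 with reduced substrate affinity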
GPR151 ag – activators of human GPR151; PathHunter beta-arrestin GPR151 cells, luminescence; AID 1508602; 650,000 compounds, 1% hits; Q8TDV0; activation, % at 11.2 µM; in the data active means activation above about 4.9%;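 further: 0% = median of compound wells and 100% = cells with positive control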
GPR151 confirm – confirmation of human GPR151 activators. shares compounds with GPR151 ag. activation, % at 11.2 µM. AID 1508609. GPR151 PathHunter beta-arrestin cells, luminescence, 90 min; % of EA-reagent control over plate median. 6,700 tested, under 10 active;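 active means mean percent activation across replicates above the confirmation screen cutoff of 4.91%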
GPR119 ag – GPR119 activation, counter-screen for GPR151 activators; shares compounds with GPR151 ag; GPR119 PathHunter beta-arrestin cells, luminescence, 90 min; 0 = compound-well median, 100 = enzyme-acceptor control; activation, % at 11.2 µM; 6,700 compounds, 0.3% hits;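 active means mean percent activation in the counterscreen above 29.09%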;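 further: counterscreen on off-target GPR119 to flag nonselective hits from the GPR151 activator screen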
Target sequence (Q8TDV5 whole entry, looked up): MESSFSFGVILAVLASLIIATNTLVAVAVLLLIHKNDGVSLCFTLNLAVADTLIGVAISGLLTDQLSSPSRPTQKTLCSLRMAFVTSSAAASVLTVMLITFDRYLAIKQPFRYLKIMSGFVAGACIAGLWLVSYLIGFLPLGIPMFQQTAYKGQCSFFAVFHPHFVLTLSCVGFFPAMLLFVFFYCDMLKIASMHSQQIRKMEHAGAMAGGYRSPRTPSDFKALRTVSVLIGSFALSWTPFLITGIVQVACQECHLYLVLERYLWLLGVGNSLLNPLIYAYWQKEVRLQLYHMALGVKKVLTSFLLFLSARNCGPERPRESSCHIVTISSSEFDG
The depositor's hits bear a star; . = not tested or not shown; ! = repeats disagree. This is a sample that favours compounds with a hit; in the whole collection about 3.5% have one here.

SMILES | MITF inh | TEAD-YAP inh | FBW7 activator | GPR151 ag | GPR151 confirm | GPR119 ag
Cc1nc(N2CCCN(C)CC2)c2c(-c3cccs3)csc2n1 | 32.9 | 3.8 | 0.6 | -1.1 | . | .
COc1c(C)cc(C(=O)C2CCCN(S(=O)(=O)c3c(C)nn(C)c3Cl)C2)cc1C (stereo not drawn) | -1.8 | -0.1 | -0.2 | 8.7* | -0.2 | -3.0
CCc1nnc(NC(=O)CN2CCC(O)(c3ccccc3OC)CC2)s1 | 2.6 | 1.4 | -0.1 | 6.5* | 0.8 | 6.8
CC(=O)Nc1ccc(NC(=O)c2ccc3nc(-c4ccc(C(=O)NC5CC5)cc4)sc3c2)cc1 | 2.3 | 9.9 | 0.0 | 11.1* | 0.5 | 3.1
CCONC(=O)c1cnc2scc(CC)n2c1=O | -6.5 | -0.6 | -0.4 | -0.2 | . | .
CC(NC(=O)c1ccc(C(=O)NC(C)c2ccccc2)nc1)c1ccccc1 (stereo not drawn) | 4.2 | 0.8 | -0.1 | 0.3 | . | .
Cc1cc(Nc2ccc3c(c2)OCO3)nc(Nc2ccc(N3CCOCC3)cc2)n1 | 17.9 | 92.7* | -0.3 | 10.0* | 2.0 | 71.2*
COc1ccccc1CC(=O)NCC1COc2ccccc2O1 (stereo not drawn) | 13.1 | -2.4 | 0.1 | 5.7* | 0.4 | 11.1
COc1ccc([N+](=O)[O-])cc1NC(=O)c1ccc(N2C(=O)C3C4C=CC(C4)C3C2=O)cc1 (stereo not drawn) | 5.5 | 1.9 | -0.1 | 0.0 | . | .
CC(=O)c1ccc(N2CCN(C(=S)Nc3cccc([N+](=O)[O-])c3)CC2)cc1 | 1.2 | -11.6 | 0.1 | 5.2* | 0.0 | -0.3
COc1ccc(CCNc2cc(N3CCN(S(=O)(=O)c4ccc(OC)c(OC)c4)CC3)ccc2[N+](=O)[O-])cc1OC | 1.8 | -5.9 | -0.2 | 0.3 | . | .
CC(c1ccco1)N(C)Cc1ccc(C(=O)NC23CC4CC(CC(C4)C2)C3)c(=O)[nH]1 (stereo not drawn) | -0.9 | -4.0 | -0.2 | 11.4* | 0.4 | 4.3
CN(C)CCNS(=O)(=O)c1cccc2nsnc12 | -3.2 | 7.4 | 0.1 | 0.5 | . | .
CCN(c1ccccc1)S(=O)(=O)c1cc(C(=O)Nc2ccc(Br)cc2)ccc1F | 6.2 | 4.0 | 0.0 | -0.4 | . | .
COc1ccc(OC(=O)c2cccc(Br)c2)cc1 | 19.2 | -3.8 | 0.1 | 1.3 | . | .
Cc1ccc(C(=O)NCc2ccc(Cl)cc2)o1 | 4.6 | -7.0 | 0.2 | 7.7* | 1.2 | -8.8
COC(=O)CNC1CCN(c2ccc(NC(=O)C3CCCC3)cc2)CC1 | 0.1 | 1.7 | 0.1 | -0.6 | . | .
CCOc1cccc(CN2CCC(C(=O)NCc3ccccn3)CC2)c1O | 53.6* | 8.1 | -0.1 | 8.7* | -1.0 | -2.6
Cc1sc2nc(CSCC(=O)NC3CC3)[nH]c(=O)c2c1C | -9.9 | -2.8 | -0.1 | 6.1* | -0.5 | 2.0
CS(=O)(=O)N1CCC(C(=O)N2CCC(O)(c3ccccn3)CC2)CC1 | 0.3 | -10.2 | 0.1 | 11.0* | 1.4 | 13.8
Cc1ccc(S(=O)(=O)N2CCCC(C(=O)NCCCO)C2)cc1 (stereo not drawn) | 9.4 | 5.9 | 0.0 | -0.1 | . | .
Nc1ccc(Oc2ccc(Br)cc2)cc1 | 10.6 | 1.9 | 0.2 | 11.2* | 1.1 | -5.0
CCc1ccc2oc(-c3cccc(NC(C)=O)c3)nc2c1 | 0.1 | -12.0 | 0.5 | -5.7 | . | .
Cn1c(=O)[nH]c(=O)c2c1nc(NCCCN1CCOCC1)n2CCO | -0.4 | -5.9 | -0.1 | 10.1* | 0.0 | 4.8
O=C(/C=C/c1ccccc1)N1CCN(C2=NN=C(c3ccccc3)CS2)CC1 | 0.9 | -20.9 | -0.4 | 6.2* | -1.3 | -4.7
SMILES | MITF inh | TEAD-YAP inh | FBW7 activator | GPR151 ag | GPR151 confirm | GPR119 ag
Cc1cc(O)c(C(=O)/C=C/c2ccccc2Br)c(=O)o1 | -12.3 | -2.2 | 0.0 | 0.2 | . | .
Cc1cccc(-c2cn[nH]c2C2CCN(Cc3cnn(C)c3)CC2)c1 | -3.1 | 0.8 | 0.0 | -0.1 | . | .
O=S(=O)(c1cccc2nonc12)N1CCC2(CC1)OCCO2 | 13.7 | 1.8 | 0.0 | -1.5 | . | .
CCOC(=O)CSc1nc2c(sc(=S)n2CCc2ccccc2)c(=O)n1-c1ccccc1OC | 5.8 | -4.6 | 0.0 | 0.0 | . | .
CC(C)NC(=O)CN(c1cccc2ccccc12)S(C)(=O)=O | -15.6 | 2.7 | 0.2 | 8.4* | -0.1 | -1.9
O=C(NN=C1C2CC3CC(C2)CC1C3)c1cccc([N+](=O)[O-])c1 | 7.3 | -17.3 | -0.1 | 1.3 | . | .
COc1cc(OC)c(NC(=O)Nc2noc3c2COc2ccccc2-3)cc1Cl | 3.3 | 6.9 | 0.1 | 5.2* | 0.9 | -0.7
COc1ccc(-c2cc(C(=O)O)c3ccccc3n2)cc1 | 21.4 | -6.7 | 0.1 | 0.7 | . | .
Fc1cccc(CN2CCCNCC2)c1 | -8.9 | -3.1 | 0.0 | -0.2 | . | .

High-throughput results: PubChem BioAssay, The Scripps Research Institute Molecular Screening Center
